Compound activity: PubChem BioAssay, National Center for Advancing Translational Sciences (NCATS)
DT40 TDP1 no CPT: qHTS for Inhibitors of human tyrosyl-DNA phosphodiesterase 1 (TDP1): qHTS in cells in absence of CPT; actives 15% (n = 420,000); AID 686978, 2013; Potency, µM (top dose mostly 46.2 µM), without a hit: at the highest dose activity change, negative = growth inhibition, actives largely listed as inhibitors; DT40 Tdp1-/- hTDP1 cells, no CPT, ATP luminescence, 48 h; also: % is scaled to controls: 0 for no effect and ±100 for the full control effect; nearly all actives have a fitted effect of over 55% in size
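DT40 Tdp1-/-;hTDP1 cells, no CPT (DMSO vehicle only), 400 cells/well; compounds pin-transferred; ≥48 hr, 37 °C; CellTiter-Glo 30 min RT dark, luminescence read.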
ClpP mod: qHTS Assay for Activators of ClpP | purified B. subtilis ClpP, FRET peptide cleavage, 20 min | ATP-dependent Clp protease proteolytic subunit (Bacillus subtilis (strain 168)), P80244 | AID 651965, 2013 | Potency, µM (doses to about 57.5 µM), for the others: at the highest dose activity change, negative = active | actives 1.9% (n = 340,000); active = well fitted falling curve with a large enough effect; inconclusive = small, poorly fitted or top-dose-only effect; inactive = no such curve, though single readings can be large or run the other way; also: the source files actives as falling curves though it sought activators and does not explain the sign; nearly all actives have a fitted effect of over 65% in size
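Buffer: 100 mM Tris/HCl pH8, 100 mM KCl, 0.05% low protease BSA, 2.5% glycerol, 0.01% Tween-20. ClpP 10 microg/mL final; 20 min RT; delta FRET normalized to ADEP and DMSO controls.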
TDP1 inh: TDP1 (human) enzyme inhibition; Potency, µM (doses to about 130 µM), for the others: at the top dose activity change, negative = inhibition, hits mostly inhibitors; actives 0.28% (n = 350,000); Q9NUW8; recombinant TDP1, AlphaScreen DNA substrate cleavage; also: % is scaled to controls: 0 for no effect and ±100 for the full control effect; nearly all actives have a fitted effect of over 40% in size
Target sequence (Q9NUW8 whole entry, looked up): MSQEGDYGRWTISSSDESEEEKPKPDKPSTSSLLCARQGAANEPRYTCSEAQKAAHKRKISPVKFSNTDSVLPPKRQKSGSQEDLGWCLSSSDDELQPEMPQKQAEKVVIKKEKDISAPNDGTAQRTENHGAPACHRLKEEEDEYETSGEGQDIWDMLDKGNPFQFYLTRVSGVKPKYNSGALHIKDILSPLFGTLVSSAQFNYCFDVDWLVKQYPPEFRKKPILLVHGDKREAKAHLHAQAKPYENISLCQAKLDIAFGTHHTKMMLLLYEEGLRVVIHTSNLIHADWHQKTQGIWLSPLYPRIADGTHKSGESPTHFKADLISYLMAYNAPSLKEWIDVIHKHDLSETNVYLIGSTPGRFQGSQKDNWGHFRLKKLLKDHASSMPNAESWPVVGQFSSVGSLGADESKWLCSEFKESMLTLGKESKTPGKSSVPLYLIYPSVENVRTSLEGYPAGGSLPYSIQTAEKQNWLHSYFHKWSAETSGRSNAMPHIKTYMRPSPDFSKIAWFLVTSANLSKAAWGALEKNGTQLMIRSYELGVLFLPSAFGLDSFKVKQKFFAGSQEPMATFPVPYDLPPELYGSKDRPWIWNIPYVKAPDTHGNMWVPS
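Steps: enzyme plus compound, 15 min RT; add biotin/phosphotyrosine-FITC oligonucleotide (15 nM final), react 5 min; add donor/acceptor beads (10 ug/ml final), 10 min; read AlphaScreen. Tdp1 at 1 nM final.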
TDP1 cell CPT: growth inhibition of DT40 Tdp1-/-;hTDP1 cells with camptothecin (screen for TDP1 inhibitors); chicken DT40 Tdp1-/-;hTDP1 cells + 20 nM CPT, ATP luminescence, 48 h; Potency, µM (highest dose often 46.2 µM), inactives show at the top dose activity change, negative = growth inhibition, hits mostly inhibitors; actives 12% (n = 420,000); also: % is scaled to controls: 0 for no effect and ±100 for the full control effect; nearly all actives have a fitted effect of over 55% in size
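Chicken DT40 Tdp1-/- cells complemented with human TDP1, 400 cells/well, exposed to compounds plus 20 nM camptothecin for at least 48 h at 37 C; viability read as ATP content by CellTiter-Glo luminescence.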
An asterisk follows results filed as active; ? = inconclusive; . = no result shown; [ ] = another dose, or the depositor's remark. The list is not random: actives were taken first. Their share in the collection is about 17%. Unless noted, calls follow the shape of the dose curve; as a rule, active = well fitted curve in the direction sought with a large enough effect; inconclusive = small, poorly fitted or top-dose-only effect, or another doubt; inactive = no such curve, though single readings can be large; an effect the other way counts as inactive or inconclusive. Potency is read from the fitted curve at half-maximal effect.

SMILES | DT40 TDP1 no CPT | ClpP mod | TDP1 inh | TDP1 cell CPT
O=C(NCCc1ccccn1)c1c(-c2ccsc2)sc2ccccc12 | ? | -6% | 0% | ?
CCC(Sc1nnc2c3ccccc3n(CC)c2n1)C(=O)Nc1ccc(NC(C)=O)cc1 (stereo not given) | 21µM* | -3% | 1% | ?
Cc1ccc(NS(=O)(=O)c2cc3c(cc2Cl)CCC(=O)N3)cc1Cl | . | . | 1% | .
COc1ccc(-n2nc3c(N4CCC(C(=O)NCc5ccco5)CC4)nnc(C)c3c2C)cc1 | ? | -10% | -13% | ?
O=C(O)c1cccc(-c2ccccc2)c1O | 11% | . | . | 9%
COc1cc(=O)n2c(c1C(=O)NCc1nccs1)CCN(Cc1ccccc1F)CC2 | -14% | . | . | -3%
COc1ccccc1OCc1cc(C(=O)N2CC3C[C@@H]4CC2C[C@H](C3)C4)no1 | 13µM* | -1% | 3% | 12µM*
Cc1ccc(C(NC(=O)NCCCN2CCOCC2)=C(Cl)Cl)cc1F | 13µM* | -1% | 0% | 11µM*
Cc1ccc(S(=O)(=O)N(CC(=O)N2CCN(c3ccc(F)cc3)CC2)C2CCCCC2)cc1 | 21µM* | 0% | 4% | ?
Cc1ccc(S(=O)(=O)N2CCCCC2)cc1C(=O)Nc1ccc(S(=O)(=O)Nc2ncccn2)cc1 | 4% | -1% | 32µM* | 2%
Cn1ncc(Cl)c1C(=O)N/N=C/c1cc2c(cc1[N+](=O)[O-])OCO2 | 17% | -2% | 0% | -13%
CCCCCC(=O)NC(NC(=S)N1CCOCC1)C(Cl)(Cl)Cl (stereo not given) | ? | -2% | 0%[56.1 µM] | ?
CSc1nc(N)nc2c1ncn2CC(=O)NCCCc1ccccc1 | 15µM* | ? | 2% | ?
Cc1cccc(OCC(=O)Nc2nccs2)c1C | -29% | 3% | 2% | ?
Cc1nc2ccn(Cc3ccccc3)c(=O)c2cc1C(=O)N1CCN(c2ccccc2F)CC1 | ? | 4% | 3% | ?
O=C(c1noc2c1CCCCC2)N1CCN(c2cccc(C(F)(F)F)c2)CC1 | 16µM* | -7% | -5% | ?
COc1ccc(-n2nnnc2C2CCN(S(=O)(=O)c3cc(Cl)ccc3OC)CC2)cc1 | 18µM* | -15% | -7% | 13µM*
O=C(Nc1cccc(C(=O)N2CCCCC2)c1)c1ccccc1Br | 9% | 0% | 5% | -3%
COc1ccc(/C=N/Nc2nc(C)cc(-c3ccccc3)n2)cc1OC | ? | . | 7% | -124%
COc1cc2nc(N(C)C)c(CNC3CCOC(C)(C)C3)cc2c(OC)c1OC (stereo not given) | -23% | . | . | -7%[9.04 µM]
CS(=O)(=O)c1ccc(C(=O)OCc2nnc(-c3ccc(Cl)cc3)o2)cc1[N+](=O)[O-] | 4.6µM* | -1% | 3% | 3.3µM*
COC(=O)C1(CC(C)C)C=C2C(=C(C)C(=O)C2C)CN1 (stereo not given) | . | . | -13% | .
O=C(N/N=C/C=C/c1ccccc1)c1cccs1 | -1% | 1% | 3% | -14%
CC1(C)CC(N2CCN(Cc3ccccc3)CC2)=CC(=[N+]2CCCCC2)C1 | 0.046µM* | . | 5% | 0.058µM*
CC(C)(C)NNC(=S)Nc1cccc(F)c1 | 15µM* | . | 4% | ?
SMILES | DT40 TDP1 no CPT | ClpP mod | TDP1 inh | TDP1 cell CPT
COc1cc(OC)cc(C(=O)Nc2ccc3oc(-c4ccc(Cl)cc4)nc3c2)c1 | ? | -20% | 3%[12.3 µM] | ?
CCOc1ccc(C(=O)NC(=S)Nc2ccccn2)cc1[N+](=O)[O-] | ? | -8% | 7% | ?
CC1(C(=O)Nc2ccc3c(c2)OCCO3)CCN1Cc1ccc(-c2ccccn2)cc1 (stereo not given) | ? | 1% | . | ?
CC(=O)c1ccc(OCC(=O)NC(=O)NC2CCCCC2)cc1 | 16µM* | 1% | 3% | 23µM*
Cc1cccc(N2CCN(C(=O)C3CCN(c4ncnc5c4nc4n5CCCCC4)CC3)CC2)c1C | 18µM* | -1% | 4% | 18µM*
Cc1c(O)ccc2c(CN3CCN(Cc4ccccc4)CC3)cc(=O)oc12 | -20% | 3% | . | -29%
O=C(CN1C(=O)NC(c2ccccc2)(c2ccccc2)C1=O)c1c[nH]c2ccccc12 | . | . | 8% | .
CC(C)COc1ccc(C(=O)OCCN2CCCCC2)cc1 | -20% | . | . | -2%
COc1ccc(C2(c3ccc(OC)cc3)NC(=O)N(CC(=O)N3CCOCC3)C2=O)cc1 | 11% | 0% | 1% | -5%
CCN(CC)S(=O)(=O)c1ccc(N2CCOCC2)c(NC(=O)Cc2ccccc2)c1 | 4% | -15% | 3% | 3%
CCCN(CCC)S(=O)(=O)c1ccc(C(=O)N2CCn3c4c(c5cc(C)ccc53)CCCC42)cc1 (stereo not given) | ? | -12% | -1% | 16µM*
Cc1ccc2nc(C3CCCCC3)c(Cc3ccccc3C(F)(F)F)n2c1 | 16µM* | 5% | . | -102%
CCN(CC)CCN(C(=O)c1ccc(S(=O)(=O)N(C)C2CCCCC2)cc1)c1nc2c(C)cccc2s1 | 21µM* | -22% | 7% | 23µM*
O=[N+]([O-])c1ccc(/C=N/Nc2ncc(Br)cn2)cc1 | -11% | -1% | 50µM* | -4%
O=C(CCCSc1nnc(SCCCC(=O)c2ccc(F)cc2)s1)c1ccc(F)cc1 | ? | 1% | -4% | 18µM*
Fc1ccc(-n2c(CN3CCCCC3)n[nH]c2=S)cc1 | ? | . | 5% | 1%
COc1ccc(N2CCN(C(=O)c3ccc(CS(=O)c4cccc(Cl)c4)o3)CC2)cc1 (stereo not given) | 15µM* | 2% | . | 16µM*
O=C1/C(=C/c2ccccc2)CN(C(=O)CCN2CCOCC2)C/C1=C\c1ccccc1 | 1.8µM* | -2% | . | 1.6µM*
CC(C)C(NC(=O)c1ccc(C(C)(C)C)cc1)C(=O)NCCc1ccccn1 (stereo not given) | 21µM* | . | 9% | ?
COc1cccc(Cn2c(=O)n(Cc3ccco3)c(=O)c3oc4ccccc4c32)c1 | 23µM* | 13% | 3% | ?
CC(C)Nc1nc(NCCOc2ccccc2)c2sccc2n1 | 9.2µM* | -15% | . | 21µM*
O=C1/C(=C/c2ccncc2)SC(=S)N1Cc1ccccc1 | 16µM* | 1% | 11% | ?
COc1ccc(S(=O)(=O)N2CCC[C@H]2C(=O)N2CCC[C@H]2C(=O)NCc2ccc(F)cc2F)cc1C | 18µM* | 1% | . | ?
CC(OC(=O)CN1C(=O)NC2(CCCC2)C1=O)C(=O)c1ccccc1 (stereo not given) | 6% | 2% | 2% | 8%
CCCSc1cc(NCCOC(C)=O)c([N+](=O)[O-])c2nonc12 | ? | . | 0% | -1%
Cc1ccc(C(=O)NCCn2c(N)c(C#N)c3nc4ccccc4nc32)cc1 | -16% | 22µM* | 8% | -7%
COc1ccc(N2CCN(C(CNS(=O)(=O)c3ccc4c(c3)OCCO4)c3ccco3)CC2)cc1 (stereo not given) | ? | -4% | 3% | 13µM*
O=C(NCC(c1cccnc1)N1CCc2ccccc2C1)C(=O)Nc1cccc(Cl)c1 (stereo not given) | 18µM* | 1% | -1% | 21µM*
O=C(c1cccc(N2CCNC2=O)c1)N1CCCC(Nc2cccc(F)c2)C1 (stereo not given) | -12% | 2% | 5% | -16%
